Bioassay records (PubChem)
HCMV inh: human cytomegalovirus inhibition; HFF cells, HCMV-luciferase reporter, 72 h; stronger effect = lower value; activity change, negative = inhibition, % at 57.5 µM; hit rate 4.5% among 410,000; AID 1259415; in the data active = activity change below about -60%; inconclusive = no clear call, values can overlap the other calls; inactive = above about -39%
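Two-dose cell screen: HFF monolayers treated with compounds and infected with luciferase-expressing HCMV at 1 PFU/cell, 72 h at 37C, then lysed for luciferase measurement.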
Vaccinia Venus: vaccinia inhibition (Venus reporter) | AID 720580 | hit rate 0.46% among 330,000 | Potency, µM (doses to about 36.5 µM), actives largely listed as inhibitors | Vaccinia virus Venus reporter expression, fluorescence; calls by dose curve; tested in A549 cells; also: nearly all actives have a fitted effect of over 30% in size
HCV inhibitor: blocks hepatitis C virus; Huh7.5.1 HCVcc-Cre infection, luciferase reporter, 44 h; hit rate 3.4% among 340,000; AID 651820; Potency, µM (series often up to 41.8 µM), most hits filed as inhibitors
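Seed cells (1,000/well) for 4 h; treat with compound and infect with HCVcc-Cre, moi about 0.5. Incubate 44 h, then detect luciferase activity.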
FMDV inh: antivirals against foot and mouth disease virus; FMDV antiviral cell-based qHTS; Potency, µM (titrated, usually from 57.9 µM), usual class: inhibitors; hit rate 1.2% among 410,000; AID 1159524; calls by dose curve; tested in HEK293T cells; also: read-out not given here; nearly all actives have a fitted effect of over 45% in size
Giardia FBPA inh-1: inhibitors of Giardia lamblia fructose-1,6-bisphosphate aldolase; A8B2U2; purified Giardia FBPA; Potency, µM (top dose mostly 59.6 µM), actives largely listed as inhibitors; hit rate 0.71% among 290,000; also: nearly all actives have a fitted effect of over 55% in size
Target sequence (A8B2U2 whole entry, looked up): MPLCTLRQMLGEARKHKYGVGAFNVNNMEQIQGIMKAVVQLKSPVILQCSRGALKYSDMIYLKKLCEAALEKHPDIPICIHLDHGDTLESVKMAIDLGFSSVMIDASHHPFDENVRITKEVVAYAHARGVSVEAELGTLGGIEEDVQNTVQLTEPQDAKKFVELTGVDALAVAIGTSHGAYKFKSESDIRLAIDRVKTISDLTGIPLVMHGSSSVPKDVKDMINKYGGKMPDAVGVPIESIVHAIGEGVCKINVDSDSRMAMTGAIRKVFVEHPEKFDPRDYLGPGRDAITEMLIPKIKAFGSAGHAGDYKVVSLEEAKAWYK
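40 nM FBPA preincubated 10 min at RT with compound (up to 57.5 uM final), then substrate plus GAPDH/TPI/NAD/arsenate coupling and diaphorase/resazurin added. Fluorescence read after 20 min at RT, 525/598 nm.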
Vaccinia mCherry: inhibitors of vaccinia virus infection (mCherry reporter signal) | AID 720579 | Potency, µM (titrated, usually from 36.5 µM), most hits filed as inhibitors | Vaccinia virus mCherry reporter infection, fluorescence | hit rate 0.63% among 310,000; calls by dose curve; tested in A549 cells; also: nearly all actives have a fitted effect of over 35% in size
Giardia growth: Giardia lamblia growth inhibition; shares compounds with Giardia FBPA inh-1; Giardia lamblia trophozoite growth inhibition; Potency, µM (doses to about 57.5 µM), usual class: inhibitors; hit rate 5% among 1,500; AID 2785;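 also: trophozoites exposed to compound for 48 h at 37 °C; nearly all actives have a fitted effect of over 70% in size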
Mammalian tox: toxic to mammalian cells in Giardia aldolase counter-screen; shares compounds with Giardia FBPA inh-1; mammalian cell viability counter-screen, qHTS; Potency, µM (titrated, usually from 57.5 µM), most hits filed as inhibitors; hit rate 4% among 1,500; AID 2786;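 also: Chinese hamster ovary cells used as mammalian cytotoxicity surrogate; viability measured as cellular ATP by luminescence; compound exposure lasted 48 h before reading; nearly all actives have a fitted effect of over 60% in size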
Giardia FBPA inh-2: confirmation of Giardia fructose-bisphosphate aldolase inhibitors. shares compounds with Giardia FBPA inh-1. purified Giardia aldolase enzyme activity, qHTS. Potency, µM (titrated, usually from 57.5 µM), most hits filed as inhibitors. hit rate 5% among 1,500. AID 2787; also: nearly all actives have a fitted effect of over 45% in size
Rabbit aldolase: rabbit FBP aldolase inhibition by Giardia aldolase hits; shares compounds with Giardia FBPA inh-1; Rabbit muscle FBPA enzyme inhibition, selectivity counter-screen; Potency, µM (titrated, usually from 57.5 µM), actives largely listed as inhibitors; hit rate 4% among 1,500; AID 2794; also: nearly all actives have a fitted effect of over 60% in size
GAPDH coupling: GAPDH inhibition flagged for Giardia aldolase hits; shares compounds with Giardia FBPA inh-1; GAPDH coupling enzyme counterscreen, biochemical, qHTS; Potency, µM (top dose mostly 57.5 µM), usual class: inhibitors; hit rate 6% among 1,500; also: nearly all actives have a fitted effect of over 55% in size
Of the large screens only hits and unclear results are named; the others gave an inactive call (follow-up assays come after a bar, where shown); [ ] = remark or other dose. In the library only some 7.5% were active in any assay of this set; here they are far more common. Unless noted, calls follow the shape of the dose curve; as a rule, active = well fitted curve in the direction sought with a large enough effect; inconclusive = small, poorly fitted or top-dose-only effect, or another doubt; inactive = no such curve, though single readings can be large; an effect the other way counts as inactive or inconclusive.

CC(CN1CCCC1)OC(=O)c1ccc(Cl)cc1Cl (centres undefined)	Giardia FBPA inh-1 15.8µM (no result: Vaccinia Venus, Vaccinia mCherry) | Giardia growth inactive | Mammalian tox inactive | Giardia FBPA inh-2 inactive | Rabbit aldolase inactive | GAPDH coupling inactive
COCCn1cnc2c1c(=O)n(CC(=O)NCC(F)(F)F)c(=O)n2Cc1ccccc1	none
O=C(NCCCN1CCCC1)[C@H](CSCc1ccccc1)N1Cc2ccccc2C1=O	HCMV inh inconclusive, Giardia FBPA inh-1 18µM | Giardia growth inactive[10.4 µM] | Mammalian tox inactive | Giardia FBPA inh-2 inactive | Rabbit aldolase inactive | GAPDH coupling inactive
Cc1cccc(OCCn2ccnc2)c1C	Giardia FBPA inh-1 22µM | Giardia growth inactive | Mammalian tox inactive | Giardia FBPA inh-2 inactive | Rabbit aldolase inactive | GAPDH coupling inactive
NC(=O)c1ccsc1NC(=O)c1coc2ccccc2c1=O	none
Cn1c(CNc2cccc(C(F)(F)F)c2)n[nH]c1=S	none (no result: Vaccinia Venus, Vaccinia mCherry)
COc1cc(C(=O)N/N=C(\C)c2ccc(NC(=O)Cc3ccccc3)cc2)ccc1O	none (no result: Vaccinia Venus, Giardia FBPA inh-1, Vaccinia mCherry)
Cc1noc(C)c1C(=O)N1CCC2(CCN(C(=O)Nc3ccccc3)CC2)CC1	none (no result: HCMV inh, Vaccinia Venus, HCV inhibitor, Vaccinia mCherry)
CC(C)NC(=O)CS(=O)(=O)c1ccccc1	none
Cc1ccc(NC(=O)CN(C)C(=O)C(c2ccccc2)c2ccccc2)cc1	HCV inhibitor inconclusive (no result: Giardia FBPA inh-1)
N#C/C(=C(/O)CCl)c1nc2c(s1)CCc1ccccc1-2	HCV inhibitor inconclusive, FMDV inh 25.1µM, Giardia FBPA inh-1 14.1µM | Giardia growth inconclusive | Mammalian tox inactive | Giardia FBPA inh-2 inconclusive | Rabbit aldolase inconclusive | GAPDH coupling inactive
C=CCNC(=S)NS(=O)(=O)c1cccs1	Giardia FBPA inh-1 5.6µM | Giardia growth inactive | Mammalian tox inactive | Giardia FBPA inh-2 inactive | Rabbit aldolase inactive | GAPDH coupling inactive
COCC(=O)Nc1cc(C(=O)Nc2ccccc2)ccc1Cl	none (no result: Vaccinia Venus, HCV inhibitor, FMDV inh, Vaccinia mCherry)
CCc1nnc(N/N=C\c2ccc(OC(C)=O)c(OC)c2)n1N	Giardia FBPA inh-1 16µM (no result: Vaccinia Venus, Vaccinia mCherry) | Giardia growth inactive | Mammalian tox inactive | Giardia FBPA inh-2 3.7µM | Rabbit aldolase 5.2µM | GAPDH coupling 5.8µM
O=c1c2ccccc2nc(-c2ccccc2Cl)n1O	none
CC(C)C[C@@H](CN1CCCC1CN1C(=S)NC[C@@H]1Cc1ccc(O)cc1)N1C[C@H](Cc2ccccc2)N(CC2CCCCCC2)C1=S (some centres undefined)	HCV inhibitor inconclusive (no result: Giardia FBPA inh-1)
COc1ccc(C)cc1-n1nnnc1SCc1csc(C)n1	none
CCOc1ccc(NC(=O)Cn2ccn(-c3ccc(F)c(F)c3)c(=O)c2=O)cc1	none (no result: HCV inhibitor, Giardia FBPA inh-1)
COc1ccc(Br)cc1CN1CCN(C(=O)c2ccco2)CC1	Giardia FBPA inh-1 28µM | Giardia growth inconclusive | Mammalian tox inactive | Giardia FBPA inh-2 inactive | Rabbit aldolase inactive | GAPDH coupling inactive
C=CCn1c(O)c(/C=N/NC(=O)CCCC)c(=O)[nH]c1=S	Giardia FBPA inh-1 7.1µM | Giardia growth inactive[10.4 µM] | Mammalian tox inactive | Giardia FBPA inh-2 inactive | Rabbit aldolase inactive | GAPDH coupling inactive
CC(=O)c1ccc(N2CCN(C(=O)CCCn3c(=O)[nH]c4ccc(Br)cc4c3=O)CC2)cc1	HCMV inh inconclusive, HCV inhibitor inconclusive, FMDV inh inconclusive (no result: Vaccinia Venus, Vaccinia mCherry)
CCOc1ccc(C2/C(=C(\O)c3ccc4c(c3)OCCO4)C(=O)C(=O)N2Cc2cccnc2)cc1OCC (centres undefined)	none
NS(=O)(=O)c1ccc(CCNCC#Cc2ccccc2)cc1	Giardia FBPA inh-1 22µM (no result: Vaccinia Venus, Vaccinia mCherry) | Giardia growth inactive | Mammalian tox inactive | Giardia FBPA inh-2 inactive | Rabbit aldolase inactive | GAPDH coupling inactive
